Experimental data published in PubChem BioAssay (EPA / NIEHS).
Inconclusive results are not listed. The source made the active and inactive calls. Rule for the calls, unless noted: active = hit-call score of the fitted dose curve at least 0.9, where 1 is the maximum; inactive = score below 0.9.

Legend:
[1] = ACEA_ER_80hr: ACEA Biosciences xCELLigence Real-Time Cell Analysis on Estrogen Receptor Agonism for Proliferation (AID 2282667; active = hit-call score of the fitted dose curve at least 0.9, where 1 is the maximum); settings: T47D proliferation, impedance (xCELLigence), 80 h
How it was run: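 T-47D cells monitored by electrical impedance (xCELLigence) with compound present throughout; 80 h timepoint, positive-direction fitting versus DMSO. Eight-point 1:4 dilutions from 100 uM final, duplicate plates.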

[2] = APR_HepG2_MicrotubuleCSK_1hr: Apredica 1-hour HepG2 Assay for Microtubule CSK Stabilty (AID 2282669); settings: HepG2 microtubule cytoskeleton imaging, actives raise or lower the signal
How it was run: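 Alpha-tubulin immunofluorescence, imaged by automated high-content microscopy with Hoechst nuclear segmentation, measured cytoskeletal change after 1 h dosing of HepG2 at 0.39–200 uM in 0.5% DMSO. Activity fitted in both directions relative to DMSO.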

[3] = APR_HepG2_NuclearSize_1hr: Apredica 1-hour HepG2 Assay for Nuclear Size (AID 2282670); settings: high-content imaging, actives raise or lower the signal
How it was run: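 Nuclear size measured by high-content imaging of Hoechst 33342 nuclear stain after formaldehyde fixation; human HepG2 line exposed 1 hr to compounds at 0.39–200 uM in 0.5% DMSO, with bidirectional curve fitting relative to DMSO.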

[4] = APR_HepG2_p53Act_1hr: Apredica 1-hour HepG2 Assay for p53 Activation (AID 2282671); settings: high-content imaging, actives raise or lower the signal
How it was run: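 After 1 h exposure (0.39–200 uM, 0.5% DMSO final, duplicates), fixed HepG2 cells were labelled with anti-p53 antibody plus Hoechst nuclear stain. Fluorescence quantified by automated 20x imaging; changes fitted in both directions against DMSO.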

[5] = APR_HepG2_P-H2AX_1hr: Apredica 1-hour HepG2 Assay for H2AX Phosphorylation (AID 2282673); settings: high-content imaging, actives raise or lower the signal
How it was run: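 Phospho-H2A.x immunofluorescence (1:200, FITC secondary) plus Hoechst nuclear stain, quantified by high-content imaging in HepG2 after 1 hr compound exposure. Ten concentrations, 0.39 to 200 uM, in duplicate with 0.5% DMSO; fit both directions against DMSO.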

[6] = APR_HepG2_MitoMembPot_1hr: Apredica 1-hour HepG2 Assay for Mitochondrial Membrane Potential (AID 2282675); settings: imaging, actives raise or lower the signal
How it was run: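 Mitochondrial membrane potential read as MitoTracker Red CMXRos intensity by automated imaging of fixed HepG2 cells. Dye at 250 nM for 30 min pre-fixation; compounds 0.39 to 200 uM for 1 hour, duplicate wells, 0.5% DMSO.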

[7] = APR_HepG2_CellCycleArrest_24hr: Apredica 24-hour HepG2 Assay for Cell Cycle Arrest (AID 2282905); settings: imaging, actives raise or lower the signal;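 note: cell cycle arrest scored as ratio of 2N to 4N nuclear DNA content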
How it was run: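 Readout: Hoechst 33342 nuclear DNA content by high-content fluorescent imaging, six images/well, 20x. Human HepG2 liver cells, 24 hr compound exposure, 0.39–200 uM, final DMSO 0.5% v/v. Gain or loss fitted relative to DMSO baseline.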

[8] = APR_HepG2_NuclearSize_24hr: Apredica 24-hour HepG2 Assay for Nuclear Size (AID 2282907); settings: high-content imaging, actives raise or lower the signal
How it was run: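 Read-out: nuclear diameter from Hoechst 33342 (2 ug/mL) imaging of fixed HepG2 cells, 20x, six fields/well. Compounds ran at 0.39–200 uM for 24 hr, 0.5% DMSO final. Gain or loss was fitted bidirectionally relative to the DMSO baseline.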

[9] = APR_HepG2_CellLoss_24hr: Apredica 24-hour HepG2 Assay for Cell Loss (AID 2282908); settings: high-content imaging;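 for AC50: fit in both directions so a hit may be cell loss or gain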
How it was run: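 Read-out: Hoechst 33342-stained nuclei counted by automated fluorescence imaging after formaldehyde fixation and Triton permeabilization. Ten concentrations, 0.39 to 200 uM, duplicate wells, 0.5% DMSO final. Gain or loss of signal fitted relative to DMSO baseline.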

[10] = APR_HepG2_MicrotubuleCSK_24hr: Apredica 24-hour HepG2 Assay for Microtubule CSK Stabilty (AID 2282909); settings: HepG2 microtubule cytoskeleton imaging, actives raise or lower the signal
How it was run: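 Read-out: alpha-tubulin immunofluorescence intensity by automated high-content imaging of fixed HepG2 cells after 24 h compound treatment. Ten concentrations, 0.39 to 200 uM, in duplicate; DMSO 0.5% v/v. Taxol positive control; DMSO-normalized bidirectional curve fitting.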

[11] = APR_HepG2_MitoticArrest_24hr: Apredica 24-hour HepG2 Assay for Mitotic Arrest (AID 2282910); settings: high-content imaging, actives raise or lower the signal
How it was run: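 HepG2, 24 hr dosing, 0.39–200 uM, 0.5% DMSO final. Formaldehyde-fixed, Triton-permeabilised, anti-phospho-histone H3 plus Hoechst. ArrayScan imaging at 20x; bidirectional fit vs DMSO baseline.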

[12] = APR_HepG2_MitoMass_24hr: Apredica 24-hour HepG2 Assay for Mitochondrial Mass (AID 2282912); settings: high-content imaging, actives raise or lower the signal
How it was run: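 HepG2, 24 hr dosing, 10 concentrations 0.39–200 uM in duplicate, DMSO 0.5% final. MitoTracker Red CMXRos 250 nM, 30 min pre-fix; 3.7% formaldehyde fix. Imaging-based fluorescence intensity; gain/loss fit vs DMSO baseline.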

[13] = APR_HepG2_p53Act_24hr: Apredica 24-hour HepG2 Assay for p53 Activation (AID 2282913); settings: high-content imaging, actives raise or lower the signal;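 note: p53 protein immunofluorescence averaged per cell in HepG2 with Hoechst nuclei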
How it was run: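 HepG2 cells exposed 24 h to compounds at 0.39–200 uM in duplicate, 0.5% v/v DMSO final; fixed, permeabilized, stained with anti-p53 antibody and Hoechst 33342; fluorescence imaging; bidirectional curve fit versus DMSO.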

[14] = APR_HepG2_CellCycleArrest_72hr: Apredica 72-hour HepG2 Assay for Cell Cycle Arrest (AID 2282914); settings: high-content imaging, actives raise or lower the signal
How it was run: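 HepG2 cells exposed 72 h in duplicate to 0.39–200 uM compound, 0.5% DMSO final. Formaldehyde-fixed, Hoechst 33342-stained nuclei imaged at 20x, six fields per well; DNA content per valid cell quantified by cell-cycle image analysis, bidirectional fit versus DMSO.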

[15] = APR_HepG2_StressKinase_1hr: Apredica 1-hour HepG2 Assay for Stress Kinase (AID 2282906); settings: HepG2 stress kinase (phospho-c-Jun) imaging, actives raise or lower the signal
How it was run: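 High-content imaging of phospho-c-Jun immunostaining (with Hoechst nuclear identification) after a 1 h exposure of HepG2 cells to 10 concentrations from 0.39 to 200 uM, final DMSO 0.5%. Fitted bidirectionally against DMSO.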

[16] = APR_HepG2_CellLoss_1hr: Apredica 1-hour HepG2 Assay for Cell Loss (AID 2282668); settings: high-content imaging;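 note: curves fitted both ways against DMSO so gain or loss of cells counts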
How it was run: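 Cell number comes from high-content imaging of Hoechst-labelled nuclei in fixed HepG2 cells. Cells were exposed for 1 h to ten concentrations from 0.39 to 200 uM in 0.5% DMSO. Gain or loss was fitted against DMSO controls.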

[17] = APR_HepG2_MitoMembPot_24hr: Apredica 24-hour HepG2 Assay for Mitochondrial Membrane Potential (AID 2282911); settings: imaging, actives raise or lower the signal
How it was run: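 HepG2 cells exposed 24 h to 0.39–200 uM compounds in duplicate, 0.5% v/v DMSO final. MitoTracker Red CMXRos 250 nM loaded 30 min before formaldehyde fixation; high-content imaging at 20x, bidirectional fit versus DMSO.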

[18] = APR_HepG2_MitoticArrest_1hr: Apredica 1-hour HepG2 Assay for Mitotic Arrest (AID 2282672); settings: high-content imaging, actives raise or lower the signal
How it was run: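 Ten-point concentration series (0.39 to 200 uM, duplicates, 0.5% v/v DMSO) applied to human HepG2 liver cells for 1 hr. High-content imaging of phospho-histone H3 and Hoechst-stained nuclei after fixation and permeabilization; DMSO-normalised bidirectional fit.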

[19] = APR_HepG2_MitoMass_1hr: Apredica 1-hour HepG2 Assay for Mitochondrial Mass (AID 2282674); settings: high-content imaging, actives raise or lower the signal
How it was run: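 Mitochondrial mass is taken from MitoTracker Red CMXRos (250 nM, 30 min, pre-fixation) fluorescence imaged at 20x in HepG2 cells. Exposure lasted 1 hr across ten concentrations, 0.39 to 200 uM, 0.5% DMSO; DMSO baseline, bidirectional fitting.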

Measured: AC50

Clc1nc(Cl)nc(Nc2ccccc2Cl)n1
inactive: [1] | [2] | [3] | [4] | [5] | [6] | [7] | [8] | [9] | [10] | [11] | [12] | [13] | [14]

CCCCC(O)(Cn1cncn1)c1ccc(Cl)cc1Cl (centres undefined)
inactive: [1] | [2] | [3] | [4] | [6] | [7] | [15] | [8] | [11] | [12] | [14]
active: [9] 88 µM | [10] 103 µM | [13] 105 µM

O=c1n(Cl)c(=O)n(Cl)c(=O)n1Cl
inactive: [1] | [16] | [2] | [4] | [6] | [7] | [8] | [9] | [10] | [11] | [17] | [12] | [13] | [14]

CCNP(=S)(OC)O/C(C)=C/C(=O)OC(C)C (centres undefined)
inactive: [1] | [2] | [4] | [18] | [19] | [6] | [7] | [15] | [8] | [9] | [10] | [11] | [12] | [13] | [14]

CC1(C)C(C=C(Cl)Cl)C1C(=O)OC(C#N)c1cccc(Oc2ccccc2)c1 (centres undefined)
inactive: [1] | [2] | [3] | [4] | [18] | [19] | [6] | [15] | [8] | [9] | [10] | [11] | [17] | [12] | [13] | [14]
active: [7] 35.1 µM
